Source: PubChem BioAssay AID488789 (Broad Institute, 2010)
Results with a measured potency or affinity are listed apart. Inconclusive results are not listed. The source made the active and inactive calls.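 Rule for the calls: active = samples whose fitted half-maximal inhibition concentration is no more than ten times the top valid dose tested; inconclusive = flat response between -70 and -30, or invalid curve fit; inactive = flat within 30 of zero, potency above limit, or signal rising.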

Target: Trypsin (Sus scrofa) (UniProt P00761)
Assay: trypsin protease activity blockade – biochemical, quenched peptide fluorescence, cherry-pick, selectivity assay for Rce1 protease inhibitor project, dose response (AID 488789);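 note: more negative means stronger trypsin inhibition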
Conditions: porcine trypsin, quenched peptide cleavage fluorescence; series mostly up to 10 µM

Sequence of Trypsin (Sus scrofa) (P00761 whole entry, looked up): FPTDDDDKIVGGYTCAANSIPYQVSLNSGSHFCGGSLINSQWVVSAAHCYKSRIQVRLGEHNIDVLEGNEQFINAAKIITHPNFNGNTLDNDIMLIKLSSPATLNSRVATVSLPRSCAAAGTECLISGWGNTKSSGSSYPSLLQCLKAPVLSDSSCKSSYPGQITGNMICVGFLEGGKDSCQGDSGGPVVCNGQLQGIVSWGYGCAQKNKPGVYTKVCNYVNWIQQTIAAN

outcome, inactive:
Cc1ccc(S(=O)(=O)CC(=O)N2CCN(c3ccccc3F)CC2)cc1
Nc1c(Cl)cc(C2=NCCn3nc4cc(C(F)(F)F)ccc4c32)cc1Cl
CCOC(=O)C1CCCN(S(=O)(=O)c2cc3[nH]c(=O)c(=O)[nH]c3cc2C)C1 (centres undefined)
CCCOc1ccccc1C(=O)NCCCC(=O)O
CCOC(=O)c1ccc(NC(=O)N2CCN(Cc3ccccc3)CC2)cc1
COc1ccc(OCC(=O)NS(=O)(=O)c2ccc(Cl)cc2)cc1
CCCn1c(O)c(N=NC(=O)CNC(=O)Cc2ccc(OC)cc2)c2ccccc21
COC(C[C@@H](O)C[C@H](O)[C@H](C)OCc1ccccc1)OC
Cc1ccc(S(=O)(=O)Nc2ccccc2C(=O)NCC2CCCO2)cc1 (centres undefined)
CCOC(=O)C[C@H]1c2ccccc2S(=O)(=O)N1Cc1cc(OC)c(OC)c(OC)c1
C=C(C)C1(O)OC(=O)C=C1OC (centres undefined)
Cc1ccc(C(=O)c2c3ccc(C(F)(F)F)cc3[n+]([O-])n2CCCC(N)=O)cc1
CCc1cc(=O)oc2cc(OCC(=O)N3CCC(C(=O)O)CC3)ccc12
CCOc1cc(CNC2CCCC2)ccc1OCc1ccccc1Cl
CC(C)CC(=O)Nc1ccc2oc(-c3cccnc3)nc2c1
O=S(=O)(c1ccccc1)c1nc(-c2ccco2)oc1N1CCCCC1
CCOC(=O)[C@@H]1[C@H]2COc3ccc(Br)cc3[C@@H]2N2C(=O)N(c3cccc(Cl)c3)C(=O)[C@]12C
O=C(O)CCCC[C@@H]1SC[C@@H]2NC(=O)N[C@@H]21
CCn1c(C)nc2c(=O)oc3ccccc3c21
